Assay outcomes: PubChem BioAssay, National Center for Advancing Translational Sciences (NCATS)
Only some compounds are listed: those with a hit (about 17% of all), similar ones and a draw of the others.
HT1080 IDH1KD tx = qHTS for induction of synthetic lethality in tumor cells producing 2HG: qHTS for the HT-1080-IDH1KD cell line; HT-1080 IDH1 knockdown viability, ATP luminescence, 48 h; Potency, µM (series often up to 46.1 µM), for the others: at the top dose activity, negative = toxicity, hits mostly cytotoxic; actives 2% (n = 360,000);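 further: 0% = DMSO wells and -100% = cell-free medium wells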
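Knockdown cells (IDH1KD HT-1080) received compounds 2 h after plating at 750 cells/well and were kept 48 h at 37 °C in 5% FBS RPMI. A CellTiter-Glo luminescence read gave % activity for curve fitting.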
HT1080-NT tox = qHTS for induction of synthetic lethality in tumor cells producing 2HG: qHTS for the HT-1080-NT fibrosarcoma cell line. HT-1080-NT fibrosarcoma viability, CellTiter-Glo ATP luminescence, 48 h. Potency, µM (series often up to 46.1 µM), for inactives: top-dose activity, negative = less viability, usual class: cytotoxic. actives 1.6% (n = 360,000);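 further: NT is the 2HG producing partner of a matched IDH1 knockdown line; 0% = DMSO-treated cells and -100% = media-only wells without cells; nearly all actives have a fitted effect of over 55% in size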
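Luminescent CellTiter-Glo readout after 48 hours of compound exposure at 37 degrees C defined viability of HT-1080-NT cells. Activity was normalized to DMSO wells and cell-free media wells; concentration-response curves were fitted and assigned curve classes.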
HepG2 tox = qHTS for Inhibitors of TGF-b: Cytotox Counterscreen; HepG2 CAGA-GFP viability, ATP luminescence, 18 h; Potency, µM (doses to about 46.1 µM), without a hit: top-dose activity change, negative = cytotoxicity, hits mostly cytotoxic; actives 0.76% (n = 410,000); AID 588856, 2011
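HepG2 CAGA-GFP cells (1000/well, DMEM with 1% FBS) received compound, then TGF-beta at 500 pg/mL final, and were incubated 18 hours at 37 degrees C. Viability was read by CellTiter-Glo luminescence. Media-only wells were set as complete cell-killing and DMSO as no toxicity.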
DT40 TDP1 CPT = qHTS for Inhibitors of human tyrosyl-DNA phosphodiesterase 1 (TDP1): qHTS in cells in presence of CPT; chicken DT40 Tdp1-/-;hTDP1 cells + 20 nM CPT, ATP luminescence, 48 h; actives 12% (n = 420,000); Potency, µM (series often up to 46.2 µM), for inactives: at the highest dose activity change, negative = growth inhibition, usual class: inhibitors; further: on the % scale 0 is the no-effect control and ±100 the full control effect; nearly all actives have a fitted effect of over 55% in size
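Cell growth measured by CellTiter-Glo luminescence after a minimum 48 h, 37 C compound exposure with 20 nM CPT in Tdp1-knockout DT40 cells stably expressing hTDP1, seeded 400/well; qHTS titration format.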
TGFb inhibitor = qHTS for Inhibitors of TGF-b. HepG2 CAGA-GFP TGF-b/SMAD3 reporter, GFP fluorescence, 18 h; TGF-beta stimulated, 500 pg/mL final. Potency, µM (titrated, usually from 46.1 µM), without a hit: top-dose activity, negative = inhibition, usual class: inhibitors. actives 1.2% (n = 410,000). AID 588855, 2011; further: on the % scale 0 is the no-effect control and ±100 the full control effect; nearly all actives have a fitted effect of over 65% in size
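Read-out: total well GFP (ex488/em500-530) summed from mean per-cell fluorescence. Cells: HEPG2 CAGA-GFP, 1% FBS DMEM, 18 h at 37 degrees C with 500 pg/mL final TGF-beta. Unstimulated wells served as the full-inhibition control; stimulated DMSO wells = 0%.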
TDP1 cell noCPT = qHTS for Inhibitors of human tyrosyl-DNA phosphodiesterase 1 (TDP1): qHTS in cells in absence of CPT | DT40 Tdp1-/- hTDP1 cells, no CPT, ATP luminescence, 48 h | Potency, µM (highest dose often 46.2 µM), for inactives: top-dose activity change, negative = growth inhibition, usual class: inhibitors | actives 15% (n = 420,000); further: on the % scale 0 is the no-effect control and ±100 the full control effect; nearly all actives have a fitted effect of over 55% in size
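Readout: luminescence from CellTiter-Glo after 30 min in the dark at RT. Cells: DT40 Tdp1-/- with stable hTDP1, 400/well. Exposure: compounds alone, ≥48 hr, 37 °C.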
Active calls of the source: *; ? = inconclusive; . = not tested or not shown; [ ] = dose if it differs, or a comment. The call rests on the fitted dose curve; in most records, active means well fitted curve in the direction sought with a large enough effect; inconclusive means small, poorly fitted or top-dose-only effect, or another doubt; inactive means no such curve, though single readings can be large; an effect the other way counts as inactive or inconclusive. Potency means the concentration at half of the fitted maximal effect.

SMILES | HT1080 IDH1KD tx | HT1080-NT tox | HepG2 tox | DT40 TDP1 CPT | TGFb inhibitor | TDP1 cell noCPT
Nc1c(Cl)ncnc1N/N=C/c1cccc(O)c1 | -14% | -9% | -37% | -18% | -18% | -7%
COc1ccccc1CNC(=O)CN1C(=O)NC2(CCC(C)CC2)C1=O (configuration not stated) | 10% | 16% | 2% | 15% | 17% | -1%
c1cc2c(cc1C1=NNC(=NC3CC3)SC1)OCCO2 | 12µM* | 16µM* | -78% | 21µM* | ? | 16µM*
CC(=O)N(CCCc1ccc(C(C)(C)C)cc1)CCCN(C)C | 0% | -2% | -43% | 15µM* | -3% | ?
Cc1cc(C)c2sc(N(Cc3cccnc3)C(=O)CCOc3ccccc3)nc2c1 | . | . | -11% | 18µM* | -6% | ?
Cc1c(C(=O)NCc2cccnc2)oc2ccc(S(=O)(=O)N3CCCCC3)cc12 | 14µM* | ? | -41% | 10µM* | -4% | 14µM*
Oc1c(N=NC(=S)Nc2ccccc2F)c2ccccc2n1Cc1ccc(F)cc1 | -15% | -15% | -21% | 5.2µM* | -24% | 2.3µM*
O=C(Nc1cccc(-n2cccn2)c1)C1CCCN(Cc2ccccc2F)C1 (configuration not stated) | 7% | 1% | -32% | 21µM* | -4% | ?
Cc1ccc(NC(=O)C(Cc2ccccc2)NS(=O)(=O)c2ccc3c(c2)oc(=O)n3C)cc1F (configuration not stated) | . | . | -18% | -10% | 2% | -17%
COc1ccc(Cl)cc1NC(=O)NCC1CCN(Cc2cc(C)ccc2C)CC1 | ? | ? | -109% | ? | ? | ?
Cc1ccc(N2CCN(C(=O)c3cccs3)CC2)cc1C | -4% | 14% | -8% | -1% | 14% | -26%
CN(C)CCNc1ccc(-c2nn(C)c(=O)c3ccccc23)cc1[N+](=O)[O-] | 15% | -2% | -11% | ? | -8% | 23µM*
CCOc1ccc(C2c3c(oc4cc(C)c(C)cc4c3=O)C(=O)N2c2ccccn2)cc1 (configuration not stated) | . | . | -36% | 15% | 1% | -2%
Cc1ccc(CNC(=O)C(C)OC(=O)c2cccs2)cc1 (configuration not stated) | 24% | 11% | 1% | -10% | -8% | -2%
Cc1cccc(N2CCN(C(=O)c3ccc4c(Cl)c5c(nc4c3)CCCC5)CC2)c1C | . | . | -8% | 18µM* | ? | ?
CC(=O)N(C)c1ccc(NC(=O)N2CCOCC2)cc1 | 18% | 11% | 5% | 13% | -9% | 1%
Cc1cc(C)c(S(=O)(=O)Nc2ccc(-c3ccc(N4CCCCCC4)nn3)cc2)cc1C | . | . | 3% | ? | 1% | ?
COc1ccccc1-c1ccnc(-n2ncc(C(=O)N(C)CCc3ccccn3)c2C)n1 | . | . | . | 8%[9.04 µM] | . | 8%
